Test results as given in PubChem BioAssay AID504908 (NMMLSC, 2011).
“And” between values parts separate entries of the source, which are not always exact repeats. Equal values may be shown once. In all, about 1,300 compounds went through this assay and about 25 (2%) were called active.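 How the source made its calls: active means inhibition above a set limit, roughly 3 SD of non-fluorescent compound noise (cut at about 38% in these data); inactive means inhibition at or below that limit.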 Not all results are given here.

These molecules were tested against AP-2 complex subunit beta (Homo sapiens) (UniProt P63010) (assay: inhibitors of arrestin peptide binding to AP2, confirmation, biochemical, cherry pick 1, flow cytometry beads (AID 504908;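 further: loss of bead fluorescence from 50 nM FITC arrestin peptide bound to appendage; 0% = negative control wells and 100% = excess unlabelled arrestin peptide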)). Settings: GST-AP2 beads, FITC arrestin peptide binding, at 10 µM, hits give high values, GST-fused beta2-adaptin appendage, R879A mutant.
Sequence of AP-2 complex subunit beta (Homo sapiens) (P63010 whole entry, looked up, the tested form may be a part, one chain of several): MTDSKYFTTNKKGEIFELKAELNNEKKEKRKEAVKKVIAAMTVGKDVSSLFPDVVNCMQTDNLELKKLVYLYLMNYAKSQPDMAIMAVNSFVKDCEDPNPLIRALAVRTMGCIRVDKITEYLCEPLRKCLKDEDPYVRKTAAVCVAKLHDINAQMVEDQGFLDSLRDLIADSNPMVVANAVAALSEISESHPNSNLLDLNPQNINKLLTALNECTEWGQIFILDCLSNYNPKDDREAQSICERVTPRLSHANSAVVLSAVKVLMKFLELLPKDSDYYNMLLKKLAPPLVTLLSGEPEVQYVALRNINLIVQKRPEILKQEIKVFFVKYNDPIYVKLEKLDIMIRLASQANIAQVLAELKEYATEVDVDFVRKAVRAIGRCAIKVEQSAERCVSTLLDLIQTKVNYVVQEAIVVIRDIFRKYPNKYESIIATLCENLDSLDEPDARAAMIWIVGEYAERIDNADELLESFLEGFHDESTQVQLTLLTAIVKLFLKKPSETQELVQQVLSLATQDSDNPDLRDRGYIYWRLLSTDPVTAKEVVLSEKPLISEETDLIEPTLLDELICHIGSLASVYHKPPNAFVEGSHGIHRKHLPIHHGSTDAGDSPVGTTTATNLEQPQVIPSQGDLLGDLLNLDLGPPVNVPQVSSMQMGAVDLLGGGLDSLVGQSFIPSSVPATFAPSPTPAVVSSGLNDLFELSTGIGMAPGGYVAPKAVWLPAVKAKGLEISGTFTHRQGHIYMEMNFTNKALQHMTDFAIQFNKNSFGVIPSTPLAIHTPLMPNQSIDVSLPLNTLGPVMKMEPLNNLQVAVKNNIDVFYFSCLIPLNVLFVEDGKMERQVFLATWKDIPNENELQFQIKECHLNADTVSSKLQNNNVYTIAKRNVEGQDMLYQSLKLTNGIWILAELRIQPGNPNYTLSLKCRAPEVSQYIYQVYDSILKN

inhibition, inactive:
CN(C(=O)COC(=O)c1cc(=O)[nH]c2ccccc12)C1CCCCC1 -1.7%
Cc1ccc(CN2C(=O)CCC2C(=O)NCCCN2CCCCC2C)cc1 (centres undefined) 10.8%
CC(NC(=O)c1cc2cc(Cl)ccc2oc1=N)c1ccccc1 (centres undefined) -6.34%
COC(=O)c1cc(NC(=O)c2nn(C)c(=O)c3ccccc23)cc(C(=O)OC)c1 -5.22%
COc1ccc(CCNc2ncnc3c2nnn3Cc2ccccc2)cc1 -10.5%
CCn1c(=O)n(CC)c2cc(N3CCCC3)c(NC(=O)c3ccccc3Br)cc21 -0.2%
CC(NCCc1ccc(S(N)(=O)=O)cc1)C(=O)NCc1ccccc1 (centres undefined) 5.93%
O=C(C1CCCO1)N1CCN(S(=O)(=O)c2ccc(Br)cc2)CC1 (centres undefined) -1.61%
Cc1ccc(CNC(=O)C2CC(=O)N(C3CCCCCCC3)C2)cc1 (centres undefined) -8.23%
Cc1ccc(S(=O)(=O)N2CCCCC2)cc1NC(=O)c1cccnc1 -9.09%
NC(=O)C1CCN(C(=O)CC2C(=O)NCCN2Cc2cccc(Oc3ccccc3)c2)CC1 (centres undefined) 0.55%
CCCc1ccc(-c2csc(NC(=O)Cc3cccs3)n2)cc1 8.55%
Cc1cccc(Nc2ccccc2C(=O)NCc2ccco2)c1C 6.33%
Cc1ccc(S(=O)(=O)N2CCN(C(=O)c3ccccc3-c3nc4ccccc4s3)CC2)c(C)c1 15.9%
COc1cc2c(cc1NC(=O)COC(=O)/C=C/c1ccccc1)oc1ccccc12 -9.67%
Cc1ccc(Nc2ccc(C(N)=O)cc2[N+](=O)[O-])cc1 -3.07%
CC(C)C[C@H](NC(=O)N1CCn2c1nc1ccccc12)C(=O)NC1CC1 9.68%
Cc1ccc(C)c(NC(=S)NNC(=S)Nc2ccc(C(C)C)cc2)c1 -5%
Cc1cccc(C)c1NC(=O)C(Cl)C(=O)c1ccccc1 (centres undefined) 8.36%
CC(C)c1nnc(NC(=O)CCC(=O)N2CCN(c3cccc(Cl)c3)CC2)s1 1.25%
Cc1cccc(NC(=S)NC(=O)c2ccc(Br)o2)c1 -4.95%
CC(=O)NCCNC(=O)c1cc(-c2cccc3ccccc23)nc2ccccc12 -1.13%
CCOC(=O)N1CCN(C(=O)CNC(=O)Cc2ccc(Cl)cc2)CC1 -12.2%
Brc1ccccc1C1Nc2cccc3cccc(c23)N1 14.3%
O=C(NCc1ccco1)c1ccc(CS(=O)(=O)Cc2ccc(F)cc2)o1 3.68%
CCOc1ccc(C(=O)NC2CCN(CC(=O)NCc3cccs3)CC2)cc1 -3.4%
Cc1ccc(S(=O)(=O)/N=C(/Nc2ccccn2)c2ccc(Cl)cc2)cc1 13.7%
CC(Oc1ccccc1)C(=O)NN1Cc2ccccc2C1=N (centres undefined) -3.2%
Cn1c(=O)c([N+](=O)[O-])c(Oc2ccccc2)c2ccccc21 2.7%
CCC(C(=O)OC)n1cnc2c(oc3ccccc32)c1=O (centres undefined) -3.46%
CN(C)c1ccc(NC(=O)c2ccncc2)c2ccccc12 -3.42%
COc1ccc(/C=C2\SC(=S)N(CCC(=O)Nc3ccccn3)C2=O)cc1OC 17.1%
CCC(=O)Nc1nc2ccccc2n1Cc1ccccc1C -4.23%
O=C(NCC1(N2CCCCC2)CCCCC1)c1cccc(S(=O)(=O)Nc2ccccc2Cl)c1 -1.26%
COC(=O)C1CC2=C(CC(C)(C)CC2=O)N(c2ccccc2)C1=O (centres undefined) -13.1%
CN1C(=O)/C(=C/c2ccco2)SC1=Nc1cccc(C(=O)O)c1 9.02%
Cc1cc(C(=O)Nc2ccc(C)c(S(=O)(=O)N3CCOCC3)c2)c2ccccc2n1 7.91%
COc1cccc(-n2c(SCC(=O)c3c[nH]c4ccccc34)nc3ccccc3c2=O)c1 11.3%
Cc1cc(C)cc(Oc2nc3c(C)cccn3c(=O)c2/C=C(\C#N)C(=O)NC2CCS(=O)(=O)C2)c1 (centres undefined) 7.24%
Cc1ccc(C2(C)NC(=O)N(CC(=O)Nc3ccccc3C(=O)N3CCCCC3)C2=O)cc1 (centres undefined) 0.91%
Cc1cc(C(=O)OCC(=O)c2c(N)n(C)c(=O)n(C)c2=O)c(C)o1 -0.6% and 1.98%
NS(=O)(=O)c1ccc2nc(NC(=O)C3=COCCO3)sc2c1 3.87%
C/C(=N\Nc1ccc([N+](=O)[O-])cc1)c1ccc(-n2nncc2C(C)(C)C)cc1 -0.82%
COc1cc2c(cc1OC)CN(C(=O)c1cc(=O)c3ccccc3o1)CC2 -9.22%
Cc1ccc(OCCCCc2c(C)n[nH]c2C)cc1 4.8%
COCCNC(=O)Nc1ccc2nc(-c3ccco3)c(-c3ccco3)nc2c1 34%
Cc1ccc(OCCCC(=O)Nc2ccc3c(c2)OCCO3)cc1 -5.58%
Cc1ccc(Cl)cc1-c1ccc(/C=N/n2cnnc2)o1 -9.15%
CC(C)(C)c1ccc(C(=O)NCCn2c(N)c(C#N)c3nc4ccccc4nc32)cc1 6.81%
Cn1c(=O)c2c(nc(N/N=C/c3cccs3)n2Cc2ccc(Br)cc2)n(C)c1=O 1.14%
CC(CN1CCCCC1)OC(=O)c1ccccc1Cl (centres undefined) 7.67%
CCOc1ccc(-c2nnc(-c3ccco3)o2)cc1 11.9%
O=c1[nH]c2ccccc2n2c(-c3ccccc3)nnc12 20.4%
O=C(c1ccc(S(=O)(=O)NCc2ccco2)cc1)N1CCN(c2ccccc2)CC1 1.61%
